Data taken from PubChem BioAssay AID778 (Sanford-Burnham Center for Chemical Genomics, 2007).
The whole screen tested about 96,000 compounds, of which about 20,000 (21%) were called active. The list is a sample of the results. Values without a mark were called inactive.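 The calls were made as follows: active = CYP2C19 inhibition above a set limit at 5 µM in the primary screen (cut at about 50% in these data); inactive = the rest.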

biological target: Cytochrome P450 2C19 (Homo sapiens) (UniProt P33261); test: blockers of cytochrome P450 2C19 activity – biochemical, luminescence, ADME assay, primary screen (AID 778); conditions: CYP2C19 Supersomes, luciferin-H EGE luminescence, 30 min; at 5 µM; stronger effect = higher value;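 also: plate controls were negative control wells for no effect and 2.5 mM tranylcypromine positive control for full effect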
Sequence (P33261 whole entry, looked up): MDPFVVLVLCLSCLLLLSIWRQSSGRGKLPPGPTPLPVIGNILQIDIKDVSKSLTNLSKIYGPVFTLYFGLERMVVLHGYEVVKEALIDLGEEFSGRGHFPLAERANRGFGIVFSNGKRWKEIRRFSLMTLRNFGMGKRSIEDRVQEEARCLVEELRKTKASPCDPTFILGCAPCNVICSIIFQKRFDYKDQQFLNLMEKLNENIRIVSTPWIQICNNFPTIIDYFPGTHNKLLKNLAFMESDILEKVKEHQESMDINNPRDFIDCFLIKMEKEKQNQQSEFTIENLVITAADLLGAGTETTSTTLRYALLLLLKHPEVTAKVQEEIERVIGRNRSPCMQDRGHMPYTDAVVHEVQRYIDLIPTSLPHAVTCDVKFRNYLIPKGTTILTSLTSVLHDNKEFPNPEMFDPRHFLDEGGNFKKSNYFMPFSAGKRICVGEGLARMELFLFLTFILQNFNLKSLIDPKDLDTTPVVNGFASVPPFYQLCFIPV

**Q.** For `Cn1c(=O)c2c(nc(N3CCCCCC3)n2CC(O)COc2ccc(Cl)cc2)n(C)c1=O` (stereo not drawn), which inhibition is on record?
**A.** 10.7%

**Q.** How did the inhibition turn out when `N#Cc1nc(COc2ccc(Cl)cc2)oc1N1CCCC1` was run?
**A.** 96.5% (active)

**Q.** Which inhibition does the source give for `CC1CCN(c2oc(-c3ccccc3F)nc2C#N)CC1` here?
**A.** 12%

**Q.** With `O=C1N=C(N2CCOCC2)CS1` as the molecule, how does the inhibition read?
**A.** -3.7%

**Q.** For `C=CCN1C(=O)C(Cc2cccc(Cl)c2)S/C1=N/N=C/c1ccco1` (stereo not drawn), which inhibition is on record?
**A.** -10.3%

**Q.** Which inhibition does the source give for `Cc1ccc2[nH]c(=O)c(COC(=O)c3ccccn3)cc2c1` here?
**A.** 23.3%

**Q.** How did the inhibition turn out when `Cn1c(SCc2nc3ccccc3s2)nnc1-c1ccc2c(c1)OCO2` was run?
**A.** 58.7% (active)

**Q.** For `CCc1ccc(-c2nnn(Cc3nc4ccccc4s3)n2)cc1`, which inhibition is on record?
**A.** 1.9%

**Q.** Which inhibition does the source give for `Cc1ccc(-n2c(SCC(=O)Nc3ccc4c(c3)OCO4)nnc2-c2ccccn2)cc1` here?
**A.** -7.8%

**Q.** With `CCOC(=O)c1c(NC(=O)c2ccc(Br)o2)sc2c1CCCC2` as the molecule, how does the inhibition read?
**A.** -7.9%

**Q.** `CSc1nsc(SC)c1NC(=O)OC1CCCCC1` was tested. Which inhibition did it give?
**A.** 32.5%

**Q.** `O=C(NC1CC2CCCC(C1)N2C(=O)N1CCCCC1)C1CCCCC1` (stereo not drawn) was tested. Which inhibition did it give?
**A.** 79.1% (active)

**Q.** For `O=C(CN1C2CCC1CC(NC(=O)C1CC1)C2)NCc1ccccc1` (stereo not drawn), which inhibition is on record?
**A.** -3.2%

**Q.** For `CCC(C)NC(=O)C1CCCN(C(=O)NC2CCCCC2)C1` (stereo not drawn), which inhibition is on record?
**A.** 10.4%

**Q.** For `CN1CCC2(CC1)NC(=O)NC2=O`, which inhibition is on record?
**A.** -8.2%

**Q.** With `O=S(=O)(NCCOc1cccc2cccnc12)c1ccc(F)cc1` as the molecule, how does the inhibition read?
**A.** 92.5% (active)

**Q.** For `Cc1ccccc1NC(=O)c1ccccc1NS(=O)(=O)c1cccc2cccnc12`, which inhibition is on record?
**A.** 1.4%

**Q.** `Cc1ccc(S(=O)(=O)N(CC(=O)N/N=C/c2ccc(F)cc2)c2cccc3cccnc23)cc1` was tested. Which inhibition did it give?
**A.** 12.8%

**Q.** With `Cc1ccc(-c2noc(-c3ccccc3C(=O)NCC3CCCO3)n2)cc1` (stereo not drawn) as the molecule, how does the inhibition read?
**A.** 39.8%

**Q.** Which inhibition does the source give for `O=C(NCc1ccccn1)c1cc(-c2ccccc2Cl)on1` here?
**A.** 9.3%

**Q.** `COCCNC(=O)c1ccccc1-c1nc(-c2ccccc2Cl)no1` was tested. Which inhibition did it give?
**A.** 52.3% (active)

**Q.** For `Cc1ccc(-c2nnc(-n3nnc4ccccc43)c3ccccc23)cc1`, which inhibition is on record?
**A.** 25.3%

**Q.** With `Cn1cccc1C1(C(F)(F)F)NCCNC1=O` (stereo not drawn) as the molecule, how does the inhibition read?
**A.** 25.5%

**Q.** `CC(C)CCNc1nc(N2CCCC2)c2c(c1C#N)CCN(C)C2` was tested. Which inhibition did it give?
**A.** 44.5%

**Q.** For `NC(=O)C1CCN(C(=O)c2ccc(C(F)(F)F)cc2)CC1`, which inhibition is on record?
**A.** 22.6%

**Q.** How did the inhibition turn out when `Cc1cc(C)n(-c2c(F)c(F)c(COC(=O)c3ccccc3)c(F)c2F)n1` was run?
**A.** 37.2%

**Q.** With `Cn1nc(-c2ccccc2)c(CSc2cccc(Cl)c2)c1Cl` as the molecule, how does the inhibition read?
**A.** 47.7%

**Q.** With `Cc1ccc(S(=O)(=O)c2c(COC(=O)c3cccc(Cl)c3)c(-c3ccccc3)nn2C)cc1` as the molecule, how does the inhibition read?
**A.** 63.4% (active)
